Data: PubChem BioAssay (NCATS)
Calls of active or inactive are those of the source. Where a call stands in place of a potency, no number is given. The call rests on the fitted dose curve; in most records, active means well fitted inhibition curve with a large enough effect; inconclusive means small, poorly fitted or top-dose-only effect; inactive means flat fitted curve, though single readings scatter.

target: Flap endonuclease 1 (Homo sapiens) (UniProt P39748); test: qHTS Validation Assay for the Inhibitors of Human Flap endonuclease 1 (FEN1) (AID 488816); conditions: FEN1 nuclease activity, fluorogenic DNA substrate; series mostly up to 57.1 µM
Text: The major human flap endonuclease FEN1 is an efficient structure-specific enzyme that recognizes and cleaves a 5'-unannealed DNA flap. It belongs to the RAD2 family nucleases, which are involved in DNA metabolism and are highly conserved in prokaryotes and eukaryotes. FEN1 is a key enzyme in DNA replication, repair and maintenance of genomic stability. 5'-flap removal by FEN1 is critical for Okazaki fragment processing during lagging strand DNA synthesis, long-patch base excision repair (LP BER), and regulating or facilitating recombination events. […] Deletion of the yeast FEN1 gene, i.e. rad27, results in an increased frequency of short DNA (3-32 bp) repeats, micro- and mini-satellite formation, trinucleotide repeat expansion, spontaneous recombination events, and a severe growth defect in association with cell cycle arrest in late S/G2 phase. […] Cells from fen1-/- blastocysts show increased apoptotic cell death after ionizing radiation treatment, and chicken cells lacking the fen1 gene are hypersensitive to DNA alkylating agents, e.g. methylmethane sulfonate (MMS) and N-methyl-N'-nitro-N-nitrosoguanidine (MNNG), as well as hydrogen peroxide.
FEN1 is found to be increased in many human cancers, including lung, brain cancer, gastric cancer, prostate cancer, pancreatic cancer and breast cancer. […] In particular, elevation of FEN1 in hormone refractory human prostate cancer cells correlates with resistant to various anticancer agents including ionizing radiation, doxorubicin, paclitaxel and vinblastine.
Three uL of reagents (buffer in column 3 and 4 as negative control and 10 nM FEN1 in columns 1, 2, and 5-48) were dispensed into 1,536-well black solid-bottomed plate. Compounds (23 nL) were transferred via Kalypsys pin tool equipped with 1536-pin array (10 nL slotted pins, V&P Scientific, San Diego, CA). The plates were then incubated for 15 min at room temperature, and 1 uL substrate (50 nM final concentration) were added to start the reaction read twice at 0 min read and 15 min on ViewLux reader. Throughout the screen, reagent bottle and all liquid lines were chilled and made light-tight to minimize reagent degradation. All screening operations were performed on a fully integrated robotic system (Kalypsys, San Diego, CA) containing one RX-130 and two RX-90 anthropomorphic robotic arms (Staubli, Duncan, SC). Library plates were screened starting from the lowest and proceeding to the highest concentration, and a "double-dipping" step of the highest concentration was required to access higher concentrations of compounds. Vehicle-only plates, with DMSO being pin-transferred to the entire column 5-48 compound area, were inserted uniformly at the beginning and the end of each library in order to monitor for and record any shifts in the background, which can be affected by reagent dispensers or loss in enzyme activity overtime. Screening data was corrected, normalized, and concentration-effect relationships were derived by using publicly-available curve fitting algorithms developed in-house (http://ncgc.nih.gov/pub/openhts). A four parameter Hill equation was fitted to the concentration-response data by minimizing the residual error between the modeled and observed responses.
Potency means the concentration at half of the fitted maximal effect.

Chain of Flap endonuclease 1 (Homo sapiens) (P39748 whole entry, looked up, the tested form may be a part): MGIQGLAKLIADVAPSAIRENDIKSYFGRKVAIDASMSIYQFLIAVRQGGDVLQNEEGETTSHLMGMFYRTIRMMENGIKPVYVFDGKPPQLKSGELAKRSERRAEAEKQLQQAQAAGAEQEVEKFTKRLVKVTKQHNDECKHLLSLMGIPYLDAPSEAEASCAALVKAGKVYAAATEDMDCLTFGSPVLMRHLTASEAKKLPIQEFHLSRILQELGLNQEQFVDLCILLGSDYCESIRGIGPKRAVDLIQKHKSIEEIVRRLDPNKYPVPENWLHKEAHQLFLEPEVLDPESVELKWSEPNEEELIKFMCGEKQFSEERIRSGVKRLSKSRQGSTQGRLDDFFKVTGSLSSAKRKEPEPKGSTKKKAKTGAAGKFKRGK

With NCCc1ccc(S(=O)(=O)F)cc1 as the compound, how does the Potency read?
The Potency was “inactive”.

How did the Potency turn out when C=CCN1CC[C@]23c4c5ccc(O)c4O[C@@H]2/C(=N/N=C2\CC[C@@]4(O)C6Cc7ccc(O)c8c7[C@@]4(CCN6CC=C)[C@@H]2O8)CC[C@@]3(O)C1C5 was run?
The Potency was “inactive”.

CN1CCc2cc(O)cc3c2[C@H]1Cc1ccc(O)c(O)c1-3 was tested. Which Potency did it give?
The Potency was 3770 nM (active).

Which Potency does the source give for CC(=O)c1c(O)c(C)c(O)c(Cc2c(O)c3c(c(C(=O)/C=C/c4ccccc4)c2O)OC(C)(C)C=C3)c1O here?
The Potency was “inactive”.

With CC(C)NP(=O)(NC(C)C)OP(=O)(NC(C)C)NC(C)C as the compound, how does the Potency read?
Its Potency is “inactive”.

Which Potency does the source give for OC1CCCCC1N1CCC(c2ccccc2)CC1 (stereo not given) here?
The Potency was “inactive”.

Nc1ccc(CCN2CCN(c3cccc(C(F)(F)F)c3)CC2)cc1 was tested. Which Potency did it give?
The Potency was “inactive”.

For C[C@H](N)CN1CCc2ccc(Br)cc21, which Potency is on record?
Its Potency is “inactive”.

C[N+](C)(C)CC#CCN1CCCC1=O was tested. Which Potency did it give?
The Potency was “inactive”.

COc1ccc2c(c1)c(CCN1CCOCC1)c(C)n2C(=O)c1cccc(Cl)c1Cl was tested. Which Potency did it give?
The Potency was “inactive”.

For NC(Cc1cc(O)c(O)cc1O)C(=O)O (stereo not given), which Potency is on record?
The Potency was 670 nM (active).

With Oc1ccc2c3c1O[C@H]1c4oc5ccccc5c4C[C@@]4(O)C(C2)N(CC2CC2)CCC314 (stereo not given in full) as the compound, how does the Potency read?
Its Potency is “inactive”.

With CCCN(CCC)CCc1ccc(O)c(O)c1 as the compound, how does the Potency read?
Its Potency is “inactive”.

For C=CCN1CC[C@]23c4c5ccc(O)c4O[C@H]2/C(=N/NC(=O)c2ccccc2)CC[C@@]3(O)[C@H]1C5, which Potency is on record?
Its Potency is “inactive”.

For C=CCN1C[C@@H](C)N([C@H](c2ccc(C(=O)N(CC)CC)cc2)c2cccc(OC)c2)C[C@@H]1C, which Potency is on record?
The Potency was “inactive”.

How did the Potency turn out when CCCCCCCCCCCCCC(=O)O[C@@H]1[C@@H](C)[C@@]2(O)[C@@H](C=C(CO)C[C@@]3(O)C(=O)C(C)=C[C@@H]23)C2C(C)(C)[C@@]21OC(C)=O (stereo not given in full) was run?
Its Potency is “inactive”.

For C=CCN(C1=NCCN1)c1c(Cl)cccc1Cl, which Potency is on record?
The Potency was “inactive”.

How did the Potency turn out when CNc1ccc2oc(C[C@H]3O[C@@]4(CC[C@H]3C)O[C@H]([C@H](C)C(=O)c3ccc[nH]3)[C@H](C)C[C@H]4C)nc2c1C(=O)O was run?
The Potency was “inactive”.

How did the Potency turn out when COc1cc(CC(C)N)c(OC)cc1I (stereo not given) was run?
Its Potency is “inactive”.

CC(C)(C)c1cc(C=C(C#N)C#N)cc(C(C)(C)C)c1O was tested. Which Potency did it give?
The Potency was “inactive”.

How did the Potency turn out when N[C@@H](Cn1oc(=O)[nH]c1=O)C(=O)O was run?
The Potency was “inactive”.

Which Potency does the source give for NCC(O)c1cc(O)c(O)cc1F (stereo not given) here?
The Potency was 2670 nM (active).

With CCCC[N+]1(C)C2CC(OC(=O)[C@H](CO)c3ccccc3)CC1C1OC12 (stereo not given in full) as the compound, how does the Potency read?
The Potency was “inactive”.

How did the Potency turn out when OCc1cnc[nH]1 was run?
Its Potency is “inactive”.

Which Potency does the source give for CN1CCc2cccc(Cl)c2CC1 here?
The Potency was “inactive”.

How did the Potency turn out when Oc1ccc2c3c1O[C@H]1c4[nH]c5ccccc5c4C[C@@]4(O)C(C2)N(CC2CC2)CCC314 (stereo not given in full) was run?
Its Potency is “inactive”.

How did the Potency turn out when C[C@@H]1O[C@@H](O[C@H]2C[C@@H](O)[C@]3(CO)[C@@H]4C(CC[C@]3(O)C2)[C@@]2(O)CC[C@H]([C@@H]3COC(=O)C3)[C@@]2(C)C[C@H]4O)[C@H](O)[C@H](O)[C@H]1O (stereo not given in full) was run?
Its Potency is “inactive”.

CCS(=O)(=O)Nc1cccc(C(=C2CCCCC2)c2cnc[nH]2)c1 was tested. Which Potency did it give?
Its Potency is “inactive”.

Which Potency does the source give for C[Se]C[C@H](N)C(=O)O here?
Its Potency is “inactive”.

NC(Cc1ccc(N(CCCl)CCCl)cc1)C(=O)O (stereo not given) was tested. Which Potency did it give?
The Potency was “inactive”.

With c1ccc2c(N3CCNCC3)cccc2c1 as the compound, how does the Potency read?
Its Potency is “inactive”.

How did the Potency turn out when O=[N+]([O-])/C=C/c1ccc2c(c1)OCO2 was run?
The Potency was “inactive”.

CC(C)[C@@]1(NC(=O)[C@@H]2C[C@@H]3c4cccc5[nH]cc(c45)C[C@H]3N(C)C2)O[C@@]2(O)[C@@H]3CCCN3C(=O)[C@H](Cc3ccccc3)N2C1=O was tested. Which Potency did it give?
Its Potency is “inactive”.

NCCCP(=O)(O)O was tested. Which Potency did it give?
The Potency was “inactive”.

For COc1ccc2c(c1O)-c1cccc3c1[C@@H](C2)N(C)CC3, which Potency is on record?
The Potency was “inactive”.

For CC(=O)NBr, which Potency is on record?
Its Potency is “inactive”.

Clc1cc(I)cc(Cl)c1NC1=NCCN1 was tested. Which Potency did it give?
Its Potency is “inactive”.

Which Potency does the source give for Ic1ccccc1CNC1C2CCN(CC2)C1C(c1ccccc1)c1ccccc1 (stereo not given) here?
Its Potency is “inactive”.

For Cc1[nH]c2ccc(O)cc2c1CCN, which Potency is on record?
Its Potency is “inactive”.

With NC(C(=O)O)c1cc(=O)[nH]o1 (stereo not given) as the compound, how does the Potency read?
Its Potency is “inactive”.
